Results taken from PubChem BioAssay (NCATS).
Results filed as inconclusive are left out. Where a call stands in place of a potency, no number is given. A number with no mark means an inactive call. The source made the active and inactive calls. The call rests on the fitted dose curve; in most records, active means well fitted inhibition curve with a large enough effect; inconclusive means small, poorly fitted or top-dose-only effect; inactive means flat fitted curve, though single readings scatter.

What was measured:
[1] = qHTS profiling for inhibitors of Plasmodium falciparum proliferation (AID 504749); further: nearly all actives have a fitted effect of over 60% in size; details: P. falciparum in erythrocytes, SYBR Green DNA, 72 h, at 28.7 µM (top of the series)
Method in brief: (§1)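 SYBR Green fluorescence of parasite DNA, read after lysis and overnight dark incubation, measured growth over 72 h in erythrocyte culture at 0.3% parasitemia and 2.5% hematocrit. Data normalised to DMSO and 0.29 uM artemisinin, with plate-drift correction.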

[2] = test system: 3D7; assay: as above; details: P. falciparum in erythrocytes, SYBR Green DNA, 72 h; series mostly up to 28.7 µM
Method in brief: as §1

[3] = test system: AA1029; assay: as above; details: P. falciparum in erythrocytes, SYBR Green DNA, 72 h; series mostly up to 28.7 µM
Method in brief: as §1

[4] = test system: AS120; assay: as above; details: P. falciparum in erythrocytes, SYBR Green DNA, 72 h; series mostly up to 28.7 µM
Method in brief: as §1

[5] = test system: ATS189; assay: as above; details: P. falciparum in erythrocytes, SYBR Green DNA, 72 h; series mostly up to 28.7 µM
Method in brief: as §1

[6] = test system: ATS95; assay: as above; details: P. falciparum in erythrocytes, SYBR Green DNA, 72 h; series mostly up to 28.7 µM
Method in brief: as §1

[7] = test system: C2A; assay: as above; details: P. falciparum in erythrocytes, SYBR Green DNA, 72 h; series mostly up to 28.7 µM
Method in brief: as §1

[8] = test system: CP185; assay: as above; details: P. falciparum in erythrocytes, SYBR Green DNA, 72 h; series mostly up to 28.7 µM
Method in brief: as §1

[9] = test system: CP191; assay: as above; details: P. falciparum in erythrocytes, SYBR Green DNA, 72 h; series mostly up to 28.7 µM
Method in brief: as §1

[10] = test system: CP194; assay: as above; details: P. falciparum in erythrocytes, SYBR Green DNA, 72 h; series mostly up to 28.7 µM
Method in brief: as §1

[11] = test system: CP201; assay: as above; details: P. falciparum in erythrocytes, SYBR Green DNA, 72 h; series mostly up to 28.7 µM
Method in brief: as §1

[12] = test system: CP203; assay: as above; details: P. falciparum in erythrocytes, SYBR Green DNA, 72 h; series mostly up to 28.7 µM
Method in brief: as §1

[13] = test system: CP211; assay: as above; details: P. falciparum in erythrocytes, SYBR Green DNA, 72 h; series mostly up to 28.7 µM
Method in brief: as §1

[14] = test system: CP215; assay: as above; details: P. falciparum in erythrocytes, SYBR Green DNA, 72 h; series mostly up to 28.7 µM
Method in brief: as §1

[15] = test system: CP217; assay: as above; details: P. falciparum in erythrocytes, SYBR Green DNA, 72 h; series mostly up to 28.7 µM
Method in brief: as §1

[16] = test system: CP192; assay: as above; details: P. falciparum in erythrocytes, SYBR Green DNA, 72 h; series mostly up to 28.7 µM
Method in brief: as §1
Potency means the concentration at half of the fitted maximal effect.

C#C[C@]1(OC(C)=O)CC[C@H]2[C@@H]3CCC4=C/C(=N/O)CC[C@@H]4[C@H]3CC[C@@]21CC
activity, negative = inhibition ([1]; parasite line A): -6.98%
activity, negative = inhibition ([1]; parasite line B): -15.6%
Potency [2]: inactive
Potency [3]: inactive
Potency [4]: inactive
Potency [5]: inactive
Potency [6]: inactive
Potency [7]: inactive
Potency [8]: inactive
Potency [9]: inactive
Potency [10]: inactive
Potency [11]: inactive
Potency [12]: inactive
Potency [13]: inactive
Potency [14]: inactive
Potency [15]: inactive

Cl/C(=C\n1cncn1)c1ccc(Cl)cc1Cl
activity, negative = inhibition ([1]; parasite line A): 10.9%
activity, negative = inhibition ([1]; parasite line B): 7.76%
Potency [2]: inactive
Potency [3]: inactive
Potency [4]: inactive
Potency [5]: inactive
Potency [6]: inactive
Potency [7]: inactive
Potency [8]: inactive
Potency [9]: inactive
Potency [16]: inactive
Potency [10]: inactive
Potency [11]: inactive
Potency [12]: inactive
Potency [13]: inactive
Potency [14]: inactive
Potency [15]: inactive

NC(=O)C1(N2CCCCC2)CCN(CCCC(=O)c2ccc(F)cc2)CC1
activity, negative = inhibition ([1]; parasite line A): 3.28%
activity, negative = inhibition ([1]; parasite line B): 10.8%
Potency [2]: inactive
Potency [3]: inactive
Potency [4]: inactive
Potency [5]: inactive
Potency [6]: inactive
Potency [7]: inactive
Potency [8]: inactive
Potency [9]: inactive
Potency [16]: inactive
Potency [11]: inactive
Potency [12]: inactive
Potency [13]: inactive
Potency [14]: inactive
Potency [15]: inactive

O=C1C(O)=C(O)C(=O)C(O)=C1O
activity, negative = inhibition ([1]; parasite line A): 5.3%
activity, negative = inhibition ([1]; parasite line B): 12.3%
Potency [3]: inactive
Potency [4]: inactive
Potency [5]: inactive
Potency [6]: inactive
Potency [7]: inactive
Potency [8]: inactive
Potency [9]: inactive
Potency [16]: inactive
Potency [10]: inactive
Potency [11]: inactive
Potency [12]: inactive
Potency [13]: inactive
Potency [14]: inactive
Potency [15]: inactive

CN(C)CCN1C(=O)c2ccccc2N(C)c2ccccc21
activity, negative = inhibition ([1]; parasite line A): -2.77%
activity, negative = inhibition ([1]; parasite line B): 8.88%
Potency [2]: inactive
Potency [7]: inactive
Potency [14]: inactive

CCC(CC)(CC(=O)Nc1cccc(/C=C/c2nc(C3CCC3)cs2)c1)C(=O)O
activity, negative = inhibition ([1]; parasite line A): -2.66%
activity, negative = inhibition ([1]; parasite line B): -0.894%
Potency [2]: inactive
Potency [3]: inactive
Potency [4]: inactive
Potency [5]: inactive
Potency [6]: inactive
Potency [7]: inactive
Potency [8]: inactive
Potency [9]: inactive
Potency [16]: inactive
Potency [10]: inactive
Potency [11]: inactive
Potency [12]: inactive
Potency [13]: inactive
Potency [14]: inactive
Potency [15]: inactive

CC(=O)OCC(=O)[C@H]1CC[C@H]2[C@@H]3CCC4=CC(=O)CC[C@]4(C)[C@H]3CC[C@]12C
activity, negative = inhibition ([1]; parasite line A): -11.3%
activity, negative = inhibition ([1]; parasite line B): -3.83%
Potency [2]: inactive
Potency [3]: inactive
Potency [5]: inactive
Potency [7]: inactive
Potency [8]: inactive
Potency [9]: inactive
Potency [16]: inactive
Potency [10]: inactive
Potency [11]: inactive
Potency [12]: inactive
Potency [13]: inactive
Potency [15]: inactive

NCCNc1cccc2ccccc12
activity, negative = inhibition ([1]; parasite line A): -9.01%
activity, negative = inhibition ([1]; parasite line B): 2.1%
Potency [2]: inactive
Potency [3]: inactive
Potency [4]: inactive
Potency [5]: inactive
Potency [6]: inactive
Potency [7]: inactive
Potency [8]: inactive
Potency [9]: inactive
Potency [16]: inactive
Potency [10]: inactive
Potency [11]: inactive
Potency [12]: inactive
Potency [13]: inactive
Potency [14]: inactive
Potency [15]: inactive

COc1ccc(CCN(C)CCCN2CCc3cc(OC)c(OC)cc3CC2=O)cc1OC
activity, negative = inhibition ([1]; parasite line A): -14.9%
activity, negative = inhibition ([1]; parasite line B): -7.04%
Potency [2]: inactive
Potency [4]: inactive
Potency [5]: inactive
Potency [6]: inactive
Potency [7]: inactive
Potency [8]: inactive
Potency [9]: inactive
Potency [16]: inactive
Potency [10]: inactive
Potency [11]: inactive
Potency [12]: inactive
Potency [13]: inactive
Potency [14]: inactive
Potency [15]: inactive

CCN(CC)CCOC(=O)C1(c2ccccc2)CCCC1
activity, negative = inhibition ([1]; parasite line A): -50.7%
activity, negative = inhibition ([1]; parasite line B): -32%
Potency [3]: 0.01 µM (active)
Potency [4]: inactive
Potency [5]: inactive
Potency [6]: inactive
Potency [7]: inactive
Potency [8]: 11.2 µM (active)
Potency [9]: inactive
Potency [16]: inactive
Potency [12]: 10.7 µM (active)
Potency [15]: inactive

C=CCN1CCc2nc(N)sc2CC1
activity, negative = inhibition ([1]; parasite line A): -6.7%
activity, negative = inhibition ([1]; parasite line B): 2.41%
Potency [2]: inactive
Potency [3]: inactive
Potency [4]: inactive
Potency [5]: inactive
Potency [6]: inactive
Potency [7]: inactive
Potency [8]: inactive
Potency [9]: inactive
Potency [16]: inactive
Potency [10]: inactive
Potency [11]: inactive
Potency [12]: inactive
Potency [13]: inactive
Potency [14]: inactive
Potency [15]: inactive
